M1 agonist: agonists of M1 muscarinic receptor. CHO-M1 cells, Fluo-4 calcium fluorescence, agonist mode; stronger effect = higher value. B-score at 10 µM. 64,000 tested, 3% active. AID 626;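 active means fluorescence rise, raw or as B-score row- and column-corrected plate score, outside the 99.7% band of its plate's samples, either direction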
WNV NS2B-NS3 inh: blocks West Nile virus NS2B-NS3 protease activity | AID 577 | P06935 | z-score (test concentration not listed) | 65,000 tested, 0.18% active | WNV NS2B-NS3 protease, fluorogenic substrate Ex360/Em465; stronger effect = lower value; in the data active means z-score below about -3
Target sequence (P06935 1371-1501 limits assumed): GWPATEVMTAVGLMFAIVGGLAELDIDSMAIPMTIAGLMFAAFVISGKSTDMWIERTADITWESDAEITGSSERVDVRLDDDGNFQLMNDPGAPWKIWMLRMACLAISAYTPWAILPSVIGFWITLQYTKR
Target sequence (P06935 1502-1679 limits assumed): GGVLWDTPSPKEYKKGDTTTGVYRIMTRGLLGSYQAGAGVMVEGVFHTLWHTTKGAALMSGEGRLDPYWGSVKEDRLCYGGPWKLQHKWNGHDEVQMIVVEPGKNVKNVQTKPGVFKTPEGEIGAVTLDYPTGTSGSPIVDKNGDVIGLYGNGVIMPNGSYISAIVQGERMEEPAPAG
D1 allo mod: D1 dopamine receptor (human) allosteric modulation; B-score at 10 µM; HEK293 D1, CRE-luciferase, dopamine EC30 potentiation; actives deviate in either direction; 58,000 tested, 5.9% active;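 active means luminescence count or its row- and column-corrected plate score outside the 99.7% band of the plate's sample wells, on either side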
Htt clearance: mutant huntingtin protein clearance | HeLa Exon1htt(103Q)mCFP, aggregate imaging; zero = plate's median compound well | inhibition, % at 1.5 µM | 47,000 tested, 0.42% active | AID 853;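 active means inhibition of aggregate fluorescence above about 70%, also judged a hit by eye on the cell image, limit read from the data, passing the limit was not always enough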;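 further: cells exposed to compound for three days before fixation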
M1 antagonist: antagonists of rat M1 muscarinic receptor | 64,000 tested, 3.4% active | CHO-M1 cells, Fluo-4 calcium, ACh EC80 antagonist mode; stronger effect = lower value | B-score at 10 µM | AID 628;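 active means calcium fluorescence response, raw or row-and-column corrected B-score, differing from the plate sample mean either way at a set confidence level, mostly lower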
D1 PAM confirm: D1 receptor (human) allosteric modulation, confirmed. shares compounds with D1 allo mod. HEK293 D1 CRE-luciferase, dopamine EC30 potentiation; stronger effect = higher value. luminescence at 10 µM. 2,200 tested, 88% active. AID 642;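 active means luminescence in either of two replicates above the same-plate mean plus 3 SD of the low-dose dopamine control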
D1 ag no DA: D1 (human) signaling in absence of dopamine | shares compounds with D1 allo mod | 1,900 tested, 0.8% active | AID 646 | luminescence at 10 µM | HEK293 D1 CRE-luciferase, luminescence, no dopamine; stronger effect = higher value; in the data active means luminescence above about 3900
Isoprot counter: isoproterenol response counter-screen activity for D1 modulators. calls only at 10 µM. shares compounds with D1 allo mod. 2,200 tested, 63% active. HEK293 D1 CRE-luciferase, isoproterenol EC30 counter-screen;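 active means luminescence in either replicate above plate mean of wells with a partly effective reference agonist dose plus 3 SD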;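 further: isoproterenol raises cAMP through native beta-adrenoceptor Gs so signal bypasses D1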
The depositor's hits bear a star; i = inactive; . = no result given; + = active, no number. Only some compounds are listed: those with a hit (about 8.9% of all), similar ones and a draw of the others.

SMILES	M1 agonist	WNV NS2B-NS3 inh	D1 allo mod	Htt clearance	M1 antagonist	D1 PAM confirm	D1 ag no DA	Isoprot counter
NC(=O)c1cnn2c(C(F)(F)F)cc(-c3ccc(F)cc3)nc12	0.26	-1	2.5*	.	0.17	10756*	1664	+
CCCCOc1ccc(/C=C/C(=O)NCCc2nc3ccccc3[nH]2)cc1	.	.	.	0	.	.	.	.
CCN(CC)c1nc(N)c2c(N)nc3c(c2c1C#N)CC(c1ccccc1)O3 (stereo not given)	-0.53	-0.24	3.6*	.	2.2*	6688*	1392	i
CCOC(=O)c1oc2nc(C(C)C)c3c(c2c1N)CC(C)(C)OC3	0.45	0.31	4.7*	3	-0.038	6644*	1544	+
COc1cc2nc(COc3ccc(C#N)cc3)n(CC#N)c(=O)c2cc1OC	-0.56	-0.18	1.3	33	-0.88	.	.	.
C=CCNCc1cccn1-c1ccccc1	-0.07	0.21	0.067	.	0.13	.	.	.
CCc1c(C)nc2ncnn2c1N1CCCC(C(=O)NCCc2ccccc2)C1 (stereo not given)	-0.11	1.5	0.14	.	-0.41	.	.	.
COC(=O)Cn1nc(-c2ccccc2)c2ccccc21	-0.76	0.53	2.5*	.	0.016	5172	1632	i
COc1ccc(-c2cc(C(=O)N3CCOCC3)no2)cc1OC	-0.4	-0.2	6*	13	0.31	11468*	1656	+
O=C(c1ccccc1)c1coc2ccc(O)c(CN3CCOCC3)c12	-0.45	-0.54	7.6*	-25	0.71	13536*	1636	+
CCOc1ccc(-c2nnn(CC(=O)Nc3ccccc3OC)n2)cc1OCC	1.1	1	9.4*	.	0.082	19984*	1640	+
COC(=O)c1c(-c2ccc(F)cc2)csc1NC(=O)c1ccco1	-0.91	-0.06	3.3*	3	1.5	8568*	1648	i
Cn1c(Cn2c(=O)sc3ccccc32)nnc1SCC(=O)N1CCOCC1	-0.0082	-0.63	5.1*	.	0.033	8076*	1508	i
COc1ccc(C)cc1NC(=O)C1CCN(S(=O)(=O)c2cccc3cccnc23)CC1	-0.011	0.1	1.3	.	-0.21	.	.	.
COc1ccccc1NC(=O)N(Cc1ccc2c(c1)OCO2)Cc1nc2ccccc2c(=O)[nH]1	2.1	-0.04	4.9*	-19	1.2	5620*	1528	i
Cc1oc2ccc(OCC(N)=O)cc2c1C(=O)OC(C)C	-0.092	0.65	4.6*	.	1.6	6628*	1556	i
Cc1cc(Nc2ccc(F)c(Cl)c2)n2ncnc2n1	0.016	0.99	4.3*	.	0.47	8188*	1652	+
C=CCOc1c(Cl)cc(C2NC(=O)NC(C)=C2C(=O)OC)cc1Cl (stereo not given)	-0.43	1.7	2.2	.	0.19	.	.	.
Cc1nnc(NC(=O)CCC(=O)N2CCN(CCc3ccccc3)CC2)s1	0.84	-0.75	.	.	0.091	.	.	.
Cc1nc(C)c(C(=O)C2=C(O)C(=O)N(CCCN(C)C)C2c2ccco2)s1 (stereo not given)	0.52	-0.48	0.0032	.	-0.11	.	.	.
CN1C(=S)SC(/[N+]([O-])=C\c2ccc(Cl)cc2)C1(C)C (stereo not given)	.	.	.	-20	.	.	.	.
Cc1ccn2cc(C(=O)Nc3ccccc3N3CCOCC3)nc2c1	0.069	1.5	-1.6	27	-0.17	.	.	.
CCNc1nc(C)c2cc(Br)c(=O)n(CC)c2n1	1.8	1.3	15*	.	-0.46	24012*	1832	+
CCOC(=O)c1ccccc1NC(=O)COc1ccccc1	-0.33	1.5	13*	-2	-0.28	16280*	1552	+
COc1ccc(Nc2nc(N)nc(SCc3nnc(C)s3)n2)cc1	-0.35	1	5.7*	.	-0.19	8828*	1624	+
SMILES	M1 agonist	WNV NS2B-NS3 inh	D1 allo mod	Htt clearance	M1 antagonist	D1 PAM confirm	D1 ag no DA	Isoprot counter
COc1ccc(C(C)(C)C)cc1S(=O)(=O)N1CCN(C)CC1	-0.19	-0.54	-0.47	20	0.076	.	.	.
C/C=C/Cn1c(SCc2ccc(Cl)cc2)nc2c1c(=O)[nH]c(=O)n2C	0.75	-0.92	7.3*	-32	-0.22	13964*	1680	+
CC(C)n1c(SCC(=O)N2c3ccccc3Sc3ccccc32)nc2c1c(=O)n(C)c(=O)n2C	0.093	0.1	5.2*	54	0.5	12564*	.	+
COC(=O)c1c(-c2cccs2)csc1NC(=O)CN1CCOCC1	-0.037	1.6	28*	.	-0.21	18224*	1740	+
CCOC(=O)c1oc2cccc(O)c2c1CN1CCOCC1	-0.1	-0.71	5.8*	12	0.4	7884*	1544	i
COc1ncnc2c1oc1nc(C(C)C)c3c(c12)CC(C)(C)OC3	-0.88	0.85	8.7*	.	-0.99	20880*	1744	+
CCn1nccc1C(=O)Nc1cc(Cl)ccc1Cl	1.4	-1	2.3*	59	0.27	7456*	1536	+
COc1ccc(OC)c(-c2cn(S(=O)(=O)c3ccccc3)nc2N)c1	.	.	.	16	.	.	.	.
CC(C)N(CCCNC(=O)CC1Oc2ccccc2NC1=O)Cc1ccccc1 (stereo not given)	-0.032	2	-0.82	-26	-0.57	.	.	.
Cc1ccc(S(=O)(=O)C2(C(=O)N3CCCCC3C)CC2)cc1 (stereo not given)	-1.3	0.26	0.35	.	-0.26	.	.	.
COc1cc(C(=O)Nc2cc(Cl)ccc2C)c(-n2cnnn2)cc1OC	0.042	0.53	0.37	4	0.78	.	.	.
CCCc1nc2oc3c(NCc4ccccn4)ncnc3c2c2c1COC(C)(C)C2	.	2.8	16*	.	.	19424*	.	+
O=c1cc(-c2ccccc2)c2ccc(O)c(CN3CCCCC3)c2o1	-1.3	-1.9	-3.1	-10	-0.7	.	.	.
Cn1c(Cn2c(=O)sc3ccccc32)nnc1SCc1ccccc1	-0.007	1	-0.68	.	-0.38	.	.	.
O=C(CSC1=NCCS1)N1CCCC1	-0.73	-0.31	-0.036	.	-0.27	.	.	.
CCCn1c(CCc2ccccc2)nnc1SCC(=O)N1CCOCC1	0.42	0.59	3.2*	38	1	4772	1664	i
N#CCCn1c2ccccc2c2nc3ccccc3nc21	1.5	1.7	14*	4	-0.96	19256*	1672	+
CC(C)(C)C1CCC(OCC(O)CN2CCN(c3ccccc3)CC2)CC1 (stereo not given)	.	.	.	-65	.	.	.	.
COc1ccc2c(Cl)c(C(N)=O)sc2c1	1.4	-0.66	7.3*	.	0.51	15304*	1792	+
C/C=C/Cn1c(SC)nc2c1c(=O)[nH]c(=O)n2C	-0.57	0.61	-0.78	.	0.061	.	.	.
CN(C)c1nc2n(c(=S)n1)CCS2	0.96	-0.09	.	-66	0.79	.	.	.
Cn1c(NC(=O)c2cccc(C(F)(F)F)c2)cc(=O)n(C)c1=O	-0.44	-0.19	7*	.	1.4	17760*	1560	+
N#CC(c1cccc(Cl)c1)c1ccc2c(C(F)(F)F)cc(C(F)(F)F)nc2n1 (stereo not given)	.	.	.	0	.	.	.	.
COc1ccc(N2CCN(S(=O)(=O)c3cccc4cccnc34)CC2)cc1	0.54	1.5	8.7*	.	-0.37	19744*	1632	+
CCOCCCn1c(=NC(=O)c2cccnc2)c(C(=O)OCC)cc2c(=O)n3ccccc3nc21	1.3	0.9	3.3*	17	-0.55	10440*	1560	+
O=C1CCCc2[nH]nc(-c3cccnc3)c21	-1.3	-0.21	-0.13	.	0.29	.	.	.
